Of roughly 7,900 targets only a part is listed; those with a hit were picked by preference. About 0.6% of all pairs of compound and target were hits. Unmarked numbers belong to inactive results.
Legend:
Assay in all cases: log2 fold change, soluble protein after heating vs DMSO (PISA); higher = thermal stabilisation; K562 cells, 10 uM, 30 min; active = over 0.2 and 3.5 SD of the protein, either way, in both replicates (recomputed)
saracatinib = compound: CN1CCN(CCOc2cc(OC3CCOCC3)c3c(Nc4c(Cl)ccc5c4OCO5)ncnc3c2)CC1 [saracatinib]
Outline: (§1)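 K562 cells at 2×10^6 cells/mL were given 10 μM compound for 30 min. Aliquots then went through 3 min of heating across 48°C-58°C, were pooled, and were extracted in PBS with 0.5% NP-40 at 4°C, and the supernatant after 21,000xg for 90 min was quantified by TMTpro 16plex LC-MS/MS with channel sums equalised. Thermal stability relative to control samples, from duplicates, is given as log2 fold change.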

sotrastaurin = compound: CN1CCN(c2nc(C3=C(c4c[nH]c5ccccc45)C(=O)NC3=O)c3ccccc3n2)CC1 [sotrastaurin]
Outline: as §1

alvocidib = compound: CN1CC[C@H](c2c(O)cc(O)c3c(=O)cc(-c4ccccc4Cl)oc23)[C@H](O)C1 [alvocidib]
Outline: as §1

Tubastatin A = compound: CN1CCc2c(c3ccccc3n2Cc2ccc(C(=O)NO)cc2)C1 [Tubastatin A]
Outline: as §1

[1] = compound: CNC(=O)C1=CC=CC=C1NC2=NC(=NC=C2Cl)NC3=C(C=C(C=C3)N4CCOCC4)OC
Outline: as §1

defactinib = compound: CNC(=O)c1ccc(Nc2ncc(C(F)(F)F)c(NCc3nccnc3N(C)S(C)(=O)=O)n2)cc1 [defactinib]
Outline: as §1

rucaparib = compound: CNCc1ccc(-c2[nH]c3cc(F)cc4c3c2CCNC4=O)cc1 [rucaparib]
Outline: as §1

[2] = compound: CNc1nc(-c2ccc3c(N)n[nH]c3c2)cc(N2C[C@@H](C(=O)NC3CCCCC3)CC[C@H]2C)n1
Outline: as §1

encorafenib = compound: COC(=O)N[C@@H](C)CNc1nccc(-c2cn(C(C)C)nc2-c2cc(Cl)cc(NS(C)(=O)=O)c2F)n1 [encorafenib]
Outline: as §1

[3] = compound: COC(=O)[C@H](CCSC)NC(=O)C1=C(C=C(C=C1)NC[C@H](CS)N)C2=CC=CC=C2
Outline: as §1

Sequence of UniProt O00483 (O00483 whole entry, looked up): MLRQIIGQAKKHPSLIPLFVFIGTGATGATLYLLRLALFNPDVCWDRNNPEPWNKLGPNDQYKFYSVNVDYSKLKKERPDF
Sequence of UniProt Q9BPX3 (Q9BPX3 whole entry, looked up): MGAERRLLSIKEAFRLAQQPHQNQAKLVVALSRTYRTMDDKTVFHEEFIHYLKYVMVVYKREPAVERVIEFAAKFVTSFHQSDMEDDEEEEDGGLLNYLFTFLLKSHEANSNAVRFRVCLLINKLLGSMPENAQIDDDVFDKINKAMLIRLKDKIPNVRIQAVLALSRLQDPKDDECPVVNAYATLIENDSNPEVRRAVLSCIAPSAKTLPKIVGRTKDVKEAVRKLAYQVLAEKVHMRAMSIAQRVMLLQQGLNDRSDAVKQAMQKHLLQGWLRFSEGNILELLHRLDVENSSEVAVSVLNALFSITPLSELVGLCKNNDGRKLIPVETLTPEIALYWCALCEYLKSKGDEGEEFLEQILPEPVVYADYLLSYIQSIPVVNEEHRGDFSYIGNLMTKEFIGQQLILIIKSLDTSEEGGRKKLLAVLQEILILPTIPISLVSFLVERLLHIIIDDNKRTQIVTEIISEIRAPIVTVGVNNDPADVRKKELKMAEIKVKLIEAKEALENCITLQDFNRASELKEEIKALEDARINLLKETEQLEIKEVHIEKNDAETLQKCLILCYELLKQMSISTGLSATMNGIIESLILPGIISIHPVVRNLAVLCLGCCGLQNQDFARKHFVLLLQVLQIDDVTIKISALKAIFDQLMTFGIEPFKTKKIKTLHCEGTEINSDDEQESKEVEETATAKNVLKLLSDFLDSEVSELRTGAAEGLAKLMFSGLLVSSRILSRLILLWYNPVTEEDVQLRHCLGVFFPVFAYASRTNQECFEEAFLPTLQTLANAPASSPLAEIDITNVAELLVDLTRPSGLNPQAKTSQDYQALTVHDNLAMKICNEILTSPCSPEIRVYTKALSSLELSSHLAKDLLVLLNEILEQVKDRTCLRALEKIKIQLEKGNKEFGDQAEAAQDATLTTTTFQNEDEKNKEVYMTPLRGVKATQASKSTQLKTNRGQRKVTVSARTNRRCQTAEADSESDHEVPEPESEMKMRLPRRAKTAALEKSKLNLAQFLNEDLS
Sequence of UniProt Q8NCF5 (Q8NCF5 whole entry, looked up): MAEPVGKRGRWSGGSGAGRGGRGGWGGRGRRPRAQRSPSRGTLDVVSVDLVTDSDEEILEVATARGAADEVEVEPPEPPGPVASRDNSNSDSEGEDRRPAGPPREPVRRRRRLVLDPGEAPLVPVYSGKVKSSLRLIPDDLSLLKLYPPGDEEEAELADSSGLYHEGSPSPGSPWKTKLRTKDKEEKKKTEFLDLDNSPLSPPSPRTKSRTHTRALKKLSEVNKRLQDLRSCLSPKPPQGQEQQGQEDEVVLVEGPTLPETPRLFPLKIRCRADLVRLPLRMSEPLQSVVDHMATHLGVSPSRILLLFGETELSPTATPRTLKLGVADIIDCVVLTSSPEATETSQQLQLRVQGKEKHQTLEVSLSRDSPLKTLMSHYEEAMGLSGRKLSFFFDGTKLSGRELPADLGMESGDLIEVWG
Sequence of UniProt P57740 (P57740 whole entry, looked up): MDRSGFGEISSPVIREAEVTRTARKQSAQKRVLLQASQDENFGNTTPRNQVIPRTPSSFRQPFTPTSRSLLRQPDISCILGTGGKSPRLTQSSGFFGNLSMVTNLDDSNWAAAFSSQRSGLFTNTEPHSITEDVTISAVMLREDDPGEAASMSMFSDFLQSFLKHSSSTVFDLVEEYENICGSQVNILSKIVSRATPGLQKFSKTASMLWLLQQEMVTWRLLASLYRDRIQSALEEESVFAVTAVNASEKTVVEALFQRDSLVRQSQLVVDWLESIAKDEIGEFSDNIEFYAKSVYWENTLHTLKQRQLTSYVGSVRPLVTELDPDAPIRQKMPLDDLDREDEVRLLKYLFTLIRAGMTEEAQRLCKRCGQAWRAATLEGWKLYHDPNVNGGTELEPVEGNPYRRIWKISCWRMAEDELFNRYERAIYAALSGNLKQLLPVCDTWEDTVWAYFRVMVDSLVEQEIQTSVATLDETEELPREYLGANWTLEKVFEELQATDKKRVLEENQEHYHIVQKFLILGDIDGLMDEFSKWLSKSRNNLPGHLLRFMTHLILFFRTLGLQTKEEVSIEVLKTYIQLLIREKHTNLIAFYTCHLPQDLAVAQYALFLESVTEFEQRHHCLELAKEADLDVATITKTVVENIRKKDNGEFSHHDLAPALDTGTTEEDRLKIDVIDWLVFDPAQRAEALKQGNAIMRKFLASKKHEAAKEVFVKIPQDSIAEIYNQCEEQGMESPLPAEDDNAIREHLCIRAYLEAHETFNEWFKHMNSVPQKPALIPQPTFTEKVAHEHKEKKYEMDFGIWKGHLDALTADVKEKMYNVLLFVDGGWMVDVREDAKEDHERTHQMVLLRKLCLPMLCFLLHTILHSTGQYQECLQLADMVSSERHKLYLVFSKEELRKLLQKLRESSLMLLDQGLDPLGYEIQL
Sequence of UniProt Q9H4L5 (Q9H4L5 whole entry, looked up): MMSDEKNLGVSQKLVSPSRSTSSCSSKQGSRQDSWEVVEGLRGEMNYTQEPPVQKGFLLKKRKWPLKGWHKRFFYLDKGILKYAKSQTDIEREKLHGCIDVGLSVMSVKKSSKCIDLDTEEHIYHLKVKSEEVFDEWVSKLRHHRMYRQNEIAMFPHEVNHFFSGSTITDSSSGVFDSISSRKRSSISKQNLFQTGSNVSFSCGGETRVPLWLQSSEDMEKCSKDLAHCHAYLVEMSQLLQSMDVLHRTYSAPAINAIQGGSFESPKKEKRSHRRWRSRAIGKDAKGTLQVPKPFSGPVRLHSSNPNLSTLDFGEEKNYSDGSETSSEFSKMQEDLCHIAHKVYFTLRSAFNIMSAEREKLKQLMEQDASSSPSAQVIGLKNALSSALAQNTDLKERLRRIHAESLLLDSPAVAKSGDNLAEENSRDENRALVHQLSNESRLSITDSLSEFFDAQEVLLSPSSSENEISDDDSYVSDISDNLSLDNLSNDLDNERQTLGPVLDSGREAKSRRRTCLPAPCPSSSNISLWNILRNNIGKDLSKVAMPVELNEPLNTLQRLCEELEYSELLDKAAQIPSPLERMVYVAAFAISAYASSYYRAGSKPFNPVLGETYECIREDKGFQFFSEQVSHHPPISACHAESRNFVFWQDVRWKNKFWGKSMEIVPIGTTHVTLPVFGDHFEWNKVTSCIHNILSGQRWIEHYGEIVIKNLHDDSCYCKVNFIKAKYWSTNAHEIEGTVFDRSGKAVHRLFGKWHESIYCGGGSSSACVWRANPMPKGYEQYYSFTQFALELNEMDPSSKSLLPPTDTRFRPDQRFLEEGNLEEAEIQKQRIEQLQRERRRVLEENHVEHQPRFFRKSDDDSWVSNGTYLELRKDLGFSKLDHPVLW
Sequence of UniProt Q9ULX3 (Q9ULX3 whole entry, looked up): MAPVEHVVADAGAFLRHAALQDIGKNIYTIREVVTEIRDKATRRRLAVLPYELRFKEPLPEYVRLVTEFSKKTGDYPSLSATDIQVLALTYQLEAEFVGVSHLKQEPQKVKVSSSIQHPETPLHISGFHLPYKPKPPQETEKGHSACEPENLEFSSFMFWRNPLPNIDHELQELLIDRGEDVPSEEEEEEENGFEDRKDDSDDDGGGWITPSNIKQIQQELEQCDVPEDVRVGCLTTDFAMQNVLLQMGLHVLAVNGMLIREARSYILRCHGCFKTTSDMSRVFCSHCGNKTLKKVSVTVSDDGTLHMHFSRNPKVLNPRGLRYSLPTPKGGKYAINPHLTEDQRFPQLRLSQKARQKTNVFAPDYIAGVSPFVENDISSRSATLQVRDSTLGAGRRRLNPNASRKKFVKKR
Sequence of UniProt Q16656 (Q16656 whole entry, looked up): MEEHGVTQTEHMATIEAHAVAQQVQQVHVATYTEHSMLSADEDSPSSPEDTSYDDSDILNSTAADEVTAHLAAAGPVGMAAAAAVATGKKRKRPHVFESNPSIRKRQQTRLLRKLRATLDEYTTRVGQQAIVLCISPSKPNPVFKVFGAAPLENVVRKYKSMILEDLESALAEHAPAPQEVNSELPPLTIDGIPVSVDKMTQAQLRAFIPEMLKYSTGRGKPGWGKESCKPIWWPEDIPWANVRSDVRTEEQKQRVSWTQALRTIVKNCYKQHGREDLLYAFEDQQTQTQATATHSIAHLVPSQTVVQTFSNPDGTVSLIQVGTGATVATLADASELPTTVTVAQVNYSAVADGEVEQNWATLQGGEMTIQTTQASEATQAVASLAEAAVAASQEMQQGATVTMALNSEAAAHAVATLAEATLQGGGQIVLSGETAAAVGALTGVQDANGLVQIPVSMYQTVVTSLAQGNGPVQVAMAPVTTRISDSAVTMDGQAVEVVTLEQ
Sequence of UniProt P19338 (P19338 whole entry, looked up): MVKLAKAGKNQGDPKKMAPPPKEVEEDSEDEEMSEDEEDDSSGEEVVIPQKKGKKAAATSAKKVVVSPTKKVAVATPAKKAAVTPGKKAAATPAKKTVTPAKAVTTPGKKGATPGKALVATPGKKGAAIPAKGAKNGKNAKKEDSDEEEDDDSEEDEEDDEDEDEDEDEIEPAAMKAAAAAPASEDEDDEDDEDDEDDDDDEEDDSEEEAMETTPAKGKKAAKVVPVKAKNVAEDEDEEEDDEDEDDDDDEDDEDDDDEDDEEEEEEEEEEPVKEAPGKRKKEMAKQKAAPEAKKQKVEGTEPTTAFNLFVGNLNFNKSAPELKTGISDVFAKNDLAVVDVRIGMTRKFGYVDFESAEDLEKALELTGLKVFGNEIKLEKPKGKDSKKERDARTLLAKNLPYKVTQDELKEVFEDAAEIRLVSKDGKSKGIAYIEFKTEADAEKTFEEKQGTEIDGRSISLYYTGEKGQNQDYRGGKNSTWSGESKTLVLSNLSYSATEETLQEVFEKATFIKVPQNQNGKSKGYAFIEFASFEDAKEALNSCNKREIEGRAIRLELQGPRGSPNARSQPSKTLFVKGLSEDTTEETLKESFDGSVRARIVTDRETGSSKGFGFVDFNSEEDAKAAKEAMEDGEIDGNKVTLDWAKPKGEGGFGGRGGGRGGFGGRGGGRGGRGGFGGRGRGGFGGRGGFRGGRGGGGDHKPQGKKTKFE

| Target | log2 fold change (saracatinib) | log2 fold change (sotrastaurin) | log2 fold change (alvocidib) | log2 fold change (Tubastatin A) | log2 fold change [1] | log2 fold change (defactinib) | log2 fold change (rucaparib) | log2 fold change [2] | log2 fold change (encorafenib) | log2 fold change [3] |
| --- | --- | --- | --- | --- | --- | --- | --- | --- | --- | --- |
| NFATC2IP (UniProt Q8NCF5) | 0.065 | -0.033 | -0.107 | 0.012 | 0.067 | -0.122 | 0 | 0.005 | 0.075 | -0.017 |
| MRPS15 (UniProt P82914) | -0.134 | -0.079 | -0.057 | 0.039 | -0.07 | 0.035 | 0.084 | 0.115 | 0.039 | -0.01 |
| NUP210 (UniProt Q8TEM1) | 0.017 | -0.019 | -0.04 | -0.003 | -0.147 | -0.021 | -0.039 | -0.07 | 0.027 | -0.035 |
| NCAPG (UniProt Q9BPX3) | -0.077 | -0.122 | -0.053 | 0.026 | 0.106 | -0.067 | 0.078 | -0.004 | 0.093 | -0.039 |
| NME7 (UniProt Q9Y5B8) | -0.109 | -0.017 | -0.117 | 0.054 | 0.016 | -0.047 | 0.006 | -0.001 | 0.086 | -0.006 |
| NAA11 (UniProt Q9BSU3) | 0.033 | -0.247 | -0.038 | 0.035 | -0.078 | -0.132 | 0.135 | -0.133 | 0.022 | 0.034 |
| NRF1 isoform 4 (UniProt Q16656) | 0.102 | -0.045 | -0.159 | 0.015 | -0.016 | -0.34 (active) | -0.11 | -0.061 | 0.036 | 0.015 |
| MRPL50 (UniProt Q8N5N7) | 0.148 | -0.048 | 0.066 | 0.133 | -0.011 | 0.04 | 0.063 | -0.065 | -0.01 | 0.061 |
| NDUFB8 (UniProt O95169) | -0.064 | 0.071 | -0.077 | -0.016 | 0.002 | -0.037 | 0.003 | -0.073 | 0.016 | -0.048 |
| NARS2 (UniProt Q96I59) | -0.004 | 0.03 | -0.039 | -0.127 | -0.056 | 0.001 | -0.021 | -0.006 | 0.008 | -0.008 |
| MRPS9 (UniProt P82933) | -0.064 | -0.072 | 0.043 | 0.04 | 0.013 | 0.056 | 0.087 | 0.136 | 0.05 | -0.081 |
| NDUFA4 (UniProt O00483) | 0.021 | 0.021 | 0.022 | -0.029 | 0.009 | -0.03 | -0.106 | -0.129 | -0.04 | 0.001 |
| NUDT1 (UniProt P36639) | 0.068 | 0.043 | -0.038 | 0.193 | 0.05 | 0.019 | 0.416 | 0.196 | -0.03 | -0.074 |
| OSBP (UniProt P22059) | -0.051 | -0.147 | -0.028 | 0.037 | 0.062 | -0.066 | -0.11 | 0.062 | -0.006 | -0.001 |
| NDUFAF6 (UniProt Q330K2) | -0.071 | -0.112 | -0.025 | -0.101 | 0.038 | -0.04 | -0.108 | -0.146 | 0.081 | 0.084 |
| MYL12B (UniProt O14950) | 0.057 | -0.012 | -0.14 | 0.019 | 0.007 | -0.036 | 0.009 | -0.041 | -0.012 | -0.018 |
| MSTO1 (UniProt Q9BUK6) | 0.047 | 0.025 | -0.001 | 0.023 | -0.031 | -0.045 | -0.029 | 0.235 (active) | 0.04 | 0.034 |
| NUP107 (UniProt P57740) | -0.017 | -0.103 | -0.056 | 0.067 | 0.023 | -0.081 | 0.041 | 0.02 | 0.111 | 0 |
| MITD1 (UniProt Q8WV92) | -0.031 | -0.002 | -0.005 | 0.161 | -0.146 | 0.133 | 0.097 | -0.112 | -0.018 | -0.043 |
| MON1B (UniProt Q7L1V2) | 0.005 | -0.028 | -0.057 | 0.048 | -0.011 | 0.016 | -0.015 | -0.036 | 0.037 | -0.013 |
| NIPSNAP2 (UniProt O75323) | -0.017 | -0.082 | 0.031 | -0.019 | 0.104 | -0.003 | -0.085 | -0.08 | -0.028 | 0.033 |
| MRPS10 (UniProt P82664) | -0.029 | -0.076 | -0.007 | 0.035 | -0.034 | -0.071 | 0.006 | 0.097 | 0.014 | -0.055 |
| NCL (UniProt P19338) | -0.111 | 0.013 | 0.277 | 0.148 | -0.001 | 0.354 | 0.387 | 0.137 | 0.257 | -0.01 |
| MRPS24 (UniProt Q96EL2) | -0.153 | -0.124 | -0.202 | 0.024 | 0.067 | 0.041 | 0.153 | 0.137 | 0.08 | -0.108 |
| MMS19 isoform 8 (UniProt Q96T76) | -0.013 | -0.156 | -0.115 | -0.071 | 0.003 | -0.127 | 0.052 | -0.003 | 0.099 | -0.008 |
| ORC3 isoform 2 (UniProt Q9UBD5) | 0.001 | 0.011 | -0.299 | 0.006 | -0.078 | -0.288 | 0 | 0.014 | 0.288 | 0.06 |
| MRPS33 (UniProt Q9Y291) | -0.033 | -0.077 | -0.038 | 0.02 | -0.018 | 0.087 | 0.119 | 0.04 | 0.024 | 0.02 |
| NOB1 (UniProt Q9ULX3) | -0.022 | -0.092 | 0 | 0.045 | -0.047 | -0.009 | 0.141 | 0.103 | 0.007 | 0 |
| OSBPL3 (UniProt Q9H4L5) | -0.284 | -0.414 | 0.234 | 0.219 | 0.312 | 0.127 | 0.518 | 0.122 | 0.006 | -0.11 |

From the supplement of paper PMC10849652
